Experimental data as given in PubChem BioAssay (Tox21).
Inconclusive results are not listed. Activity calls are given as the source filed them. Unless noted, calls follow the shape of the dose curve; as a rule, active = well fitted curve in the direction sought with a large enough effect in the repeat runs; inconclusive = weak or mixed curves; inactive = no such curve, though single readings can be large; an effect the other way counts as inactive or inconclusive.

Columns and labels:
[1] = qHTS assay to identify small molecule agonists of the vitamin D receptor (VDR) signaling pathway - cell viability counter screen (AID 743224); also: nearly all actives have a fitted effect of over 50% in size
In short: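 VDR-bla cells, 4 h after plating, exposed to compounds for 16 h at 37C; viability then read in the same wells as CellTiter-Glo luminescence after 30 min at room temperature, following the bla FRET read.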

[2] = qHTS assay to identify small molecule agonists of the NFkB signaling pathway (AID 1159509; active = well fitted curve in the direction sought with a large enough effect in the signal ratio in the repeat runs, not every such curve was filed as active; the % refers to the signal ratio)
In short: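 ME-180 NFkB-bla, 2,000 cells/well, overnight plating; cpd pinned in DMSO, 5 h 37 C; B/G FRET substrate 1.5 h RT; ex 405, em 460/530 nm.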

[3] = qHTS assay to identify small molecule agonists of the NFkB signaling pathway - cell viability counter screen (AID 1159515; calls by dose curve; also: nearly all actives have a fitted effect of over 55% in size)
In short: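 NFkB-bla ME-180 cells, 2,000/well, plated overnight at 37 C; compound added for 5 hr at 37 C. Viability read in the same wells as the bla reporter, by CellTiter-Glo luminescence after 30 min at room temperature.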

[4] = qHTS assay to identify small molecule agonists of the endoplasmic reticulum stress response signaling pathway (AID 1159516; active = well fitted activation curve with a large enough effect in the signal ratio in the repeat runs, not every such curve was filed as active; the % refers to the signal ratio)
In short: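 CellSensor ESRE-bla HeLa cells, 1,500 per well, plated overnight, then exposed to compounds for 5 hr at 37 C. Beta-lactamase reporter read with LiveBLAzer B/G FRET substrate after 2 hr at room temperature, 405 nm excitation, 460 and 530 nm emission.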

[5] = qHTS assay to identify small molecule agonists of the endoplasmic reticulum stress response signaling pathway - cell viability counter screen (AID 1159517; calls by dose curve;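 also: HeLa cells carrying an ER stress response element beta-lactamase reporter; nearly all actives have a fitted effect of over 50% in size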)
In short: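 HeLa cells carrying an ESRE-driven beta-lactamase reporter receive compound for 5 hr at 37 C. Cell viability is then gauged with CellTiter-Glo by luminescence, 30 min at room temperature.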

[6] = qHTS assay to identify small molecule antagonists of the retinoid-related orphan receptor gamma (ROR-gamma) signaling pathway - cell viability counter screen (AID 1159520); also: nearly all actives have a fitted effect of over 50% in size
In short: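 Cytotoxicity was read from cellular ATP (CellTiter-Glo luminescence) after 16 hr at 37 C with 1 uM doxycycline induction. The inducer was added 2 hr after compound transfer to Tet-on ROR gamma CHO cells.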

[7] = target: Nuclear receptor ROR-gamma (Homo sapiens) (UniProt P51449); test: qHTS assay to identify small molecule antagonists of the retinoid-related orphan receptor gamma (ROR-gamma) signaling pathway (AID 1159521;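 also: CHO cells with doxycycline inducible ROR-gamma driving an RORE luciferase reporter; top concentration of the series differs between compounds; nearly all actives have a fitted effect of over 50% in size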)
In short: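 Cells were plated, rested 4 h at 37 C, exposed to compounds for 2 h, then given 1 uM final doxycycline hyclate to induce RORγ expression. After 16 h, ONE-Glo luminescence from the ROR response element reporter was measured.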

[8] = qHTS assay to identify small molecule agonists of the AP-1 signaling pathway - cell viability counter screen (AID 1159525; calls by dose curve; also: nearly all actives have a fitted effect of over 55% in size)
In short: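 Luminescent ATP readout (Cell Titer Glo, 30 min RT), normalised to DMSO and tetra n-octyl ammonium bromide controls. Cells were ME-180 AP-1-bla in 0.5% dialyzed FBS Opti-MEM, with a 5 h, 37 °C compound exposure.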

[9] = qHTS assay to identify small molecule agonists of the AP-1 signaling pathway (AID 1159526; calls by dose curve)
[10] = target: Retinoic acid receptor RXR-alpha (Homo sapiens) (UniProt P19793); test: qHTS assay to identify small molecule agonists of the RXR signaling pathway (AID 1159527; calls by dose curve; also: nearly all actives have a fitted effect of over 35% in size)
Chain of Retinoic acid receptor RXR-alpha (Homo sapiens) (P19793 whole entry, looked up): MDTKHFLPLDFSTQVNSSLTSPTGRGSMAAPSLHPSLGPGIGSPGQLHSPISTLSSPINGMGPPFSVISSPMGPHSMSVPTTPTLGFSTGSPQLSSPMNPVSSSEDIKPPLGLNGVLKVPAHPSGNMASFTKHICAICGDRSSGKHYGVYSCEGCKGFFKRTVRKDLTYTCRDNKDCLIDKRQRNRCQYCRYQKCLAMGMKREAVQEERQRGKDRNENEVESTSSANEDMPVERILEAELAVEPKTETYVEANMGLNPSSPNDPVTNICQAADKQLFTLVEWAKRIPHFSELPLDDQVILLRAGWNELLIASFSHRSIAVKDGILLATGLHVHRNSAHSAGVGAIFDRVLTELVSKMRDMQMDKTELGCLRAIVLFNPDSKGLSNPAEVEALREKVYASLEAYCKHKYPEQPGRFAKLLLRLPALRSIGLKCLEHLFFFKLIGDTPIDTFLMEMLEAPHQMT
In short: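 Cells plated at 2,000/well, rested 5 hr at 37 C, pin-dosed with DMSO compound solutions, incubated 16 hr, then loaded with B/G FRET substrate for 2 hr at RT before dual-emission fluorescence reading.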

[11] = qHTS assay to identify small molecule agonists of the RXR signaling pathway - cell viability counter screen (AID 1159529)
In short: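 Steps: seed RXR-alpha-UAS-bla HEK 293T cells in assay medium containing 2% charcoal-stripped FBS; incubate 5 hr; add compounds in DMSO; incubate 16 hr at 37 C; after the bla read, add CellTiter-Glo and read luminescence at 30 min.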

[12] = qHTS assay to identify small molecule antagonists of the retinoic acid receptor (RAR) signaling pathway (AID 1159552; also: nearly all actives have a fitted effect of over 50% in size)
In short: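 Retinol at 1 uM final stimulated RARE-luciferase expression in C3RL4 cells exposed to test compounds for 6 hr at 37 C. Reduced luminescence, read 30 min after detection reagent, indicated pathway antagonism.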

[13] = qHTS assay to identify small molecule agonists of the retinoic acid receptor (RAR) signaling pathway (AID 1159553); settings: C3RL4 RARE luciferase reporter, agonist, 6 h; activation: at 73.3 µM (top of the series)
In short: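 C3RL4 RARE-luciferase cells were seeded at 1,000/well and grown overnight at 37 C, then exposed to compounds for 6 hr at 37 C, 5% CO2. Luciferase reagent was added and luminescence was read after 30 min at room temperature.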

[14] = qHTS assay to identify small molecule antagonists of the estrogen related receptor (ERR) signaling pathway from Tox21 library - cell viability counter screen (AID 1224834); also: nearly all actives have a fitted effect of over 30% in size
In short: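 ERR reporter cells, 2,000 per well, rested 6 h, then exposed to compound in DMSO for 17.5 hours at 37 C. Viability read as fluorescence after 30 min with CellTiter-Fluor.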

[15] = target: Luciferin 4-monooxygenase (Photinus pyralis) (UniProt P08659); test: qHTS assay to identify small molecule inhibitors of firefly luciferase (AID 1224835); also: nearly all actives have a fitted effect of over 25% in size
Chain of Luciferin 4-monooxygenase (Photinus pyralis) (P08659 whole entry, looked up): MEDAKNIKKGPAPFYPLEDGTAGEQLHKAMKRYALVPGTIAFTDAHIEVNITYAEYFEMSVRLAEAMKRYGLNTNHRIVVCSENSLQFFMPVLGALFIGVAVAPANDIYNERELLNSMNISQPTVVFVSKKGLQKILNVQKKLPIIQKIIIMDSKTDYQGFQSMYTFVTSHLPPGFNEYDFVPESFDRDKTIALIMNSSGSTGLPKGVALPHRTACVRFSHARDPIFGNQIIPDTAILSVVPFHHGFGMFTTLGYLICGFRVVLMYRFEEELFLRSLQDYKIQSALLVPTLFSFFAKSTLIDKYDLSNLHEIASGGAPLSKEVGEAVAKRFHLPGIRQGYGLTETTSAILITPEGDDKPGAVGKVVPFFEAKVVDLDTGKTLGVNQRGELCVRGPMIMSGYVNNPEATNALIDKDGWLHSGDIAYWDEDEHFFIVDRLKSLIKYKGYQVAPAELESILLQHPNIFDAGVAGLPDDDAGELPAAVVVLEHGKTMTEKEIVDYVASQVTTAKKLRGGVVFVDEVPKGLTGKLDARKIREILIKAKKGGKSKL
In short: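 Inhibition of purified Photinus luciferase is measured by luminescence. Substrate levels (D-luciferin, ATP) sit at their KM values. Each compound is tested in a concentration series.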

[16] = qHTS assay to identify small molecule antagonists of the constitutive androstane receptor (CAR) signaling pathway - cell viability counter screen (AID 1224837); also: nearly all actives have a fitted effect of over 45% in size
In short: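 HepG2 cells stably carrying hCAR and CYP2B6-2.2kb reporter, stimulated with 50 nM CITCO and compounds at 15 concentrations for 23 h at 37 C. Viability measured by CellTiter-Fluor fluorescence.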

[17] = qHTS assay to identify small molecule antagonists of the vitamin D receptor (VDR) signaling pathway - cell viability counter screen (AID 743225); also: nearly all actives have a fitted effect of over 50% in size
In short: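 HEK293T VDR-bla; cpd + 1a,25-(OH)2D3 3 nM final, 16 h 37C/5% CO2; B/G FRET substrate 2 h RT; then CellTiter-Glo 30 min RT, luminescence.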

[18] = qHTS assay to identify small molecule antagonists of the retinoid acid receptor (RAR) signaling pathway - cell viability counter screen (AID 1159551); also: nearly all actives have a fitted effect of over 35% in size
In short: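 C3RL4 RARE-luciferase cells, 1,000/well, incubated overnight, then dosed with compound plus 1 uM retinol (final). After 6 hr at 37 C, viability read by CellTiter-Glo ATP luminescence following 30 min at room temperature.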

[19] = qHTS assay to identify small molecule agonists of the constitutive androstane receptor (CAR) signaling pathway - cell viability counter screen (AID 1224836); also: nearly all actives have a fitted effect of over 45% in size
In short: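 Cells were seeded and incubated 4 hrs. Compounds were added across 15 concentrations together with PK11195 at 0.75 uM final. Plates were incubated 23 hrs at 37 C. CellTiter-Fluor was added and fluorescence measured.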

[20] = target: Nuclear receptor subfamily 1 group I member 3 (Homo sapiens) (UniProt Q14994); test: qHTS assay to identify small molecule antagonists of the constitutive androstane receptor (CAR) signaling pathway (AID 1224838); also: nearly all actives have a fitted effect of over 40% in size
Chain of Nuclear receptor subfamily 1 group I member 3 (Homo sapiens) (Q14994 whole entry, looked up): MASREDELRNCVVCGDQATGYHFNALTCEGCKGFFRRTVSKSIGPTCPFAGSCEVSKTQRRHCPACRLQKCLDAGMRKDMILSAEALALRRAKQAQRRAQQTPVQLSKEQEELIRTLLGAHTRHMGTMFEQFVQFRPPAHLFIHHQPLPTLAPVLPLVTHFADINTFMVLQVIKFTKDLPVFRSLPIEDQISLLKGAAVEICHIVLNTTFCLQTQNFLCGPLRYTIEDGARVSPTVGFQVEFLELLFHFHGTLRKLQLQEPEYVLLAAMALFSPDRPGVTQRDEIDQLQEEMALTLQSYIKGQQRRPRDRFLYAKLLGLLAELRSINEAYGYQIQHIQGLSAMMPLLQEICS
In short: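 HepG2 cells stably carrying hCAR and a CYP2B6-2.2kb luciferase reporter, seeded 4 hrs before compound (15 concentrations). Stimulated with 50 nM CITCO for 24 hr at 37 C. ONE-Glo luminescence read after 30 min at room temperature.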

Measured: Potency

NS(=O)(=O)c1cc2c(cc1Cl)NC(C(Cl)Cl)NS2(=O)=O (centres undefined)
not listed: [17] | [18] | [19] | [20]
inactive: all other assays above

CCN(CC)C(=O)C1CN2CCc3cc(OC)c(OC)cc3C2CC1OC(C)=O (centres undefined)
not listed: [12] | [14] | [19] | [20]
inactive: all other assays above

O=C(O)CCNC(=O)c1ccccc1
not listed: [1] | [16] | [17] | [18] | [20]
inactive: all other assays above

CC(=O)OC(C)c1ccccc1 (centres undefined)
not listed: [10] | [15] | [17]
inactive: all other assays above

CCCCC(C)C(=O)O (centres undefined)
not listed: [10] | [17] | [20]
inactive: all other assays above

CCCCC(CC)COC(=O)c1ccccc1 (centres undefined)
not listed: [10]
inactive: all other assays above

CCOC(=O)C(C)(C)C
not listed: [12] | [15] | [17] | [20]
inactive: all other assays above

C[N+](C)(C)CC(O)CCl (centres undefined)
not listed: [14] | [18] | [20]
inactive: all other assays above

Cc1ccccc1N1CCN(CCc2nnc3n2CCCC3)CC1
not listed: [10] | [17] | [20]
inactive: all other assays above

CC(C)CCCCCCOC(=O)C1CCCCC1C(=O)OCCCCCCC(C)C (centres undefined)
not listed: [18] | [20]
inactive: all other assays above

COc1cc2c(Nc3ccc(Br)cc3F)ncnc2cc1OCC1CCN(C)CC1
not listed: [10] | [17]
inactive: all other assays above

CCC(CO)CO
not listed: [15] | [18] | [20]
inactive: all other assays above

O=[Si]=O
not listed: [15] | [18] | [19] | [20]
inactive: all other assays above

NC(=O)NNC(N)=O
not listed: [1] | [16] | [18] | [19] | [20]
inactive: all other assays above

CO/N=C(/C(=O)N[C@@H]1C(=O)N2C(C(=O)O)=C(Cn3nnc(C)n3)CS[C@H]12)c1csc(N)n1
not listed: [12] | [20]
inactive: all other assays above

CC(=O)/C=C/c1ccco1
not listed: [10] | [17] | [20]
inactive: all other assays above
